# Only a selection was taken, and hits are over-represented in it overall.
# Anthrax LF inh2: inhibitors of Bacillus anthracis lethal factor protease; actives 0.12% (n = 360,000); multiplex microsphere protease cleavage assay, LF; inhibition, % at 10 µM; further: plate controls were buffer without enzyme for full effect and enzyme alone for no effect
# TcdB GH inh: TcdB glycohydrolase inhibition | P18177 | TcdB glycohydrolase enzymatic assay, plate reader | inhibition, % at 9.99 µM | actives 0.24% (n = 350,000) | AID 652162; in the data active means inhibition above about 10%
# BoNT A protease: BoNT A light chain protease inhibition; multiplex microsphere protease substrate cleavage, flow cytometry; inhibition, % at 10 µM; actives 0.17% (n = 360,000); further: plate controls were buffer without enzyme for full effect and enzyme alone for no effect
# Autofluor counter: flagged as autofluorescent in microsphere protease counterscreen; compound autofluorescence counterscreen, microsphere flow cytometry; hits give high values; fluorescence intensity (test concentration not listed); actives 3.1% (n = 360,000); AID 624483; in the data active means fluorescence intensity above about 16000; inconclusive means no clear call, values can overlap the other calls
# BoNT-F LC inh: BoNT F light chain protease inhibition. Multiplex microsphere protease cleavage assay, flow cytometry. inhibition, % at 10 µM. actives 0.22% (n = 360,000). AID 588497; in the data active means inhibition above about 35%, passing the limit was not always enough; inconclusive means no clear call, values can overlap the other calls; further: plate controls were buffer without enzyme for full effect and enzyme alone for no effect
# The depositor's hits bear a star; ? = inconclusive; . = no result shown. Unless noted, no stated cut-off is given here; in the data, active means inhibition above about 30%; inconclusive means no clear call, values can overlap the other calls; inactive means below that.
SMILES,Anthrax LF inh2,TcdB GH inh,BoNT A protease,Autofluor counter,BoNT-F LC inh
Cc1nn(Cc2ccc([N+](=O)[O-])cc2)c(=O)n1-c1ccccc1,-10,.,?,17702*,10
CCCn1c(CN(Cc2ccccc2)Cc2ccccc2)nc2c1c(=O)n(C)c(=O)n2C,-3,.,0,5821,-1
CCOC(=O)Cc1csc(NC(=O)NC2(C(F)(F)F)Oc3ccccc3O2)n1,-4,.,-1,16388*,-4
Nc1nnc(CCCCCCCCCCc2nnc(N)s2)s1,-2,1,0,2429,0
CO[C@H]1CN(C)C(=O)c2cc(NS(=O)(=O)CC(F)(F)F)ccc2OC[C@@H](C)N(Cc2ccccn2)C[C@H]1C,.,-9,.,.,.
CCN(CC)S(=O)(=O)c1ccc(C(=O)NCc2cccs2)cc1,2,.,1,21571*,-1
COc1ccc(C(=O)c2nc3c(n2O)CCCCC3)cc1,2,.,0,2344,11
C[C@@H]1CN([C@H](C)CO)C(=O)c2cc(NC(=O)CCC(F)(F)F)ccc2O[C@@H]1CN(C)Cc1ccc(Oc2ccccc2)cc1,.,1,.,.,.
CO[C@H]1CN(C)C(=O)c2ccc(NC(=O)C3CC3)cc2OC[C@@H](C)N(C(=O)c2ccccc2)C[C@@H]1C,.,-1,.,.,.
CC1=NN(c2ccc(C(=O)OC(C)C)cc2)C(=O)/C1=C\C=C\c1ccco1,-5,.,2,19581*,-2
CCCC#Cc1cnc2c(c1)C(=O)N([C@@H](C)CO)C[C@@H](C)[C@H](CN(C)CCC)O2,.,-1,.,.,.
COc1ccccc1OCC(O)Cn1c(=N)n(Cc2ccccc2)c2ccccc21 (stereo unspecified),-2,.,-1,24188*,-1
CC1(C)CC(NS(=O)(=O)c2ccc(S(=O)(=O)N3CCOCC3)cc2)CCO1 (stereo unspecified),-5,.,-1,19550*,-1
COc1cccc(-c2nc(CS(=O)CC(=O)NCCCOC(C)C)c(C)o2)c1 (stereo unspecified),-1,.,2,21012*,5
COc1ccc(C(=O)Nc2c(Cl)cc(Cl)cc2C(=O)NCCN2CCOCC2)cc1,0,1,?,21881*,-2
CCOc1ccccc1Nc1nc(N)nc(CSc2nncn2C)n1,-5,.,0,23051*,1
COC(=O)CCCCC1SCC(NC(=O)c2ccccc2)C1Cl (stereo unspecified),7,6,0,2278,8
CNC[C@@H]1Oc2ncc(C#Cc3cccc(F)c3)cc2C(=O)N([C@H](C)CO)C[C@@H]1C,.,-1,.,.,.
CN1CCc2c(c(N3CCCCC3)nc3n[nH]c(N)c23)C1,-1,.,?,20525*,-3
C[C@H](CO)N1C[C@H](C)[C@H](CN(C)C(=O)C2CCC2)Oc2cc(C3=CCCC3)ccc2S1(=O)=O,.,-1,.,.,.
Cc1nn(CC(=O)N(C)C)c(=O)c2ccccc12,1,1,1,22253*,1
CO[C@H]1CN(C)C(=O)c2cc(NC(=O)C3CC3)ccc2OC[C@H](C)N(C(=O)c2cnccn2)C[C@@H]1C,.,0,.,.,.
O=C1CSC(c2cn(-c3ccccc3)nc2-c2cc3ccccc3oc2=O)N1Cc1ccco1 (stereo unspecified),-1,.,?,23471*,-5
CCOC(=O)C(=CNc1cc(C)ccc1C)C(=O)OCC,-3,.,-3,17727*,-6
O=C(Nc1ccc(S(=O)(=O)NCCc2ccccc2)cc1)c1ccco1,-2,1,1,23096*,0
SMILES,Anthrax LF inh2,TcdB GH inh,BoNT A protease,Autofluor counter,BoNT-F LC inh
CSc1ccccc1NC(=O)Nc1cccc(Cl)c1Cl,1,.,0,20444*,0
CCCSc1nnc2n(N)c(=O)c3ccccc3n12,2,.,0,22548*,-1
C=CCSc1nc(O)c(CC)c(=O)n1C(C)CC (stereo unspecified),-4,4,?,24804*,-6
Cc1oc2c(c1C(=O)Nc1ccc(C(=O)O)cc1)CCCC2,-2,.,-1,17117*,1
CO[C@H]1CN(C)C(=O)c2ccc(NS(=O)(=O)c3ccccc3)cc2OC[C@@H](C)N(Cc2ccccn2)C[C@@H]1C,.,1,.,.,.
CC(=O)Nc1ccc(S(=O)(=O)N2CCCN(S(=O)(=O)c3ccc(NC(C)=O)cc3)CC2)cc1,6,.,1,9007,10
Cc1ccc(S(=O)(=O)N(C)C[C@H]2OCCCC[C@@H](C)Oc3ccc(N(C)C)cc3C(=O)N([C@@H](C)CO)C[C@H]2C)cc1,.,-12,.,.,.
Cc1noc(C)c1NC(=O)Nc1ccc2c(c1)CC(=O)N([C@H](C)CO)C[C@H](C)[C@@H](CN(C)CC1CC1)O2,.,-1,.,.,.
CC(=O)N(C(C)=O)c1c(N2CCCC2)c2ccccc2oc1=O,-9,-3,-2,4493,-1
COc1ccccc1C(=O)Nc1ccc(S(=O)(=O)N2CCCC2)cc1,-4,.,?,16385*,-2

# Assay outcomes from PubChem.
